Screens deposited in PubChem BioAssay by several laboratories.
tim23-1 inh – growth inhibitors of tim23-1 mutant yeast, primary screen, luminescence, uHTS; S. cerevisiae tim23-1 growth, BacTiter-Glo luminescence, 24 h; inhibition, % at 20 µM; hit rate 1.3% among 330,000;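 active = growth inhibition of the mutant yeast at or above 50%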;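 also: temperature-sensitive mutant grown at 25 °C; plate controls were DMSO-treated mutant yeast for no effect and medium wells lacking yeast for full effect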
Beta2AR agonist – beta2AR agonists driving receptor internalization, primary screen, cell-based, FAP fluorogen, flow cytometry; Beta-2 adrenergic receptor (Homo sapiens), P07550; AID 504454, 2011; response, % (test concentration not listed); hit rate 0.43% among 340,000; Am2.2-beta2AR cells;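 active = response above a set limit, near 3 SD of response in nonfluorescent compounds, cut at about 42% in these data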
Target sequence (P07550 whole entry, looked up): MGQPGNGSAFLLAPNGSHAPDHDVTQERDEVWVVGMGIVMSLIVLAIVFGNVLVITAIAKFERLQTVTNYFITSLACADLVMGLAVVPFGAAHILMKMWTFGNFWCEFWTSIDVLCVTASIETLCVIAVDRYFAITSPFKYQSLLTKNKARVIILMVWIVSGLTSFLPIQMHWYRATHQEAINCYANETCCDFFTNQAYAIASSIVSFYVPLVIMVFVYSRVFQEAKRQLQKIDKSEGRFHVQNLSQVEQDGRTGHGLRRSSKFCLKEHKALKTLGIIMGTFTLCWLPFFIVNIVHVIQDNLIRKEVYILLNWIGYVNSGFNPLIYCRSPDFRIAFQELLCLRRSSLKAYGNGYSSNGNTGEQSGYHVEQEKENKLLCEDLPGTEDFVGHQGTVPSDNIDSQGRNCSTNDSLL
TIM10 inh – growth inhibitors of isogenic TIM10 control yeast, primary screen, counter-screen for tim10-1 yeast inhibitor project, luminescence, uHTS. S. cerevisiae TIM10 strain growth, BacTiter-Glo luminescence, 24 h. inhibition, % at 10 µM. hit rate 1.4% among 330,000;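 active = inhibition of 40% or more at the single tested concentration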;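 also: wild-type TIM10 isogenic control strain grown at permissive 25 °C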
tim10-1 inh – growth inhibitors of tim10-1 mutant yeast, primary screen, luminescence, uHTS; S. cerevisiae tim10-1 ts strain growth, BacTiter-Glo, 24 h; AID 463190, 2010; hit rate 2.2% among 330,000; inhibition, % at 20 µM;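 active = inhibition of at least 40%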;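 also: mutant grown at 25 °C; 0% = DMSO wells with yeast and 100% = wells holding no yeast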
PfHsp90 yeast 2 – growth inhibition of PfHsp90-expressing yeast, primary screen, antimalarial PfHsp90 inhibitor project, S. cerevisiae, BacTiter-Glo luminescence, single point, set 2 | inhibition, % at 9.4 µM | BacTiter-Glo ATP, 48 h; yeast lacking PDR1 and PDR3 efflux regulators | hit rate 0.32% among 310,000;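 active = every replicate shows inhibition above about 80%, whatever the replicate mean, limit read from the data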;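 also: 0% = DMSO neutral controls and 100% = 20 µM radicicol positive controls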
tim10-1 conf – growth inhibitors of tim10-1 mutant yeast, confirmation, single concentration, luminescence, S. cerevisiae; hit rate 56% among 7,400; inhibition, % at 20 µM; S. cerevisiae tim10-1 ts strain growth, BacTiter-Glo, 24 h; shares compounds with tim10-1 inh;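 active = inhibition of yeast growth at or above a set limit in either of two repeat tests at 20 µM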;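 also: tim10-1 mutant grown at permissive 25 °C to find synthetic lethal compounds; 0% = DMSO yeast wells and 100% = medium wells without yeast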
TIM10 conf – growth inhibitors of wild-type TIM10 yeast, confirmation, counter-screen for tim10-1 synthetic lethality project, single concentration, luminescence, S. cerevisiae; shares compounds with TIM10 inh; hit rate 63% among 4,600; AID 463215, 2010; S. cerevisiae tim10 strain growth, BacTiter-Glo luminescence, 24 h; inhibition, % at 10 µM;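 active = inhibition of yeast growth at or above a set limit in either of two replicates at 10 µM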;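 also: this counterscreen used the strain with wild-type TIM10; 0% = yeast with DMSO and 100% = medium wells lacking yeast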
Starred values were filed as active, the others as inactive; · = no result given. An excerpt weighted towards active compounds, which were near 3.8% of everything screened.

SMILES	tim23-1 inh	Beta2AR agonist	TIM10 inh	tim10-1 inh	PfHsp90 yeast 2	tim10-1 conf	TIM10 conf
N#Cc1sc2nc(C3CC3)cc(-c3ccc(Cl)cc3)c2c1N	40	17	44*	43*	-9	36*	-6
C/C(=N\N1CCN(c2ccc(Cl)cc2)CC1)c1ccco1	22	1	6	8	5	·	·
Cc1cc(C)c2sc(N(CCCN(C)C)C(=O)c3ccc(S(=O)(=O)N4CCCc5ccccc54)cc3)nc2c1	20	33	51*	54*	-27	41*	33*
CC(=O)OCC=C1CCC2C3CC(C)C4=CC(=O)CCC4(C)C3C(O)CC12C (stereo unspecified)	·	8	·	·	-11	·	·
S=C(NN=C1C2CC3CC(C2)CC1C3)Nc1ccccc1	48	-3	51*	60*	0	46*	-25
CCOC(=O)C1=C(C)Nc2nc(=S)[nH]n2C1c1ccc(Cl)cc1 (stereo unspecified)	44	5	48*	55*	-30	44*	1
Cn1cnc2cc(NCc3cccs3)ccc21	20	4	-10	6	·	·	·
O=C(NNC(=S)NC(=O)c1ccccc1[N+](=O)[O-])c1ccccc1Cl	13	10	14	16	5	·	·
Cc1onc(-c2ccccc2Cl)c1C(=O)O/N=C(\N)c1ccc([N+](=O)[O-])o1	39	3	44*	49*	-11	28	44*
Cc1ccc(N(CC(=O)Nc2cccc(C)c2)S(=O)(=O)c2cccc3nonc23)cc1	18	-2	44*	42*	-10	33*	39*
CC1(C2CC2)NC(=O)N(CC(=O)N2CCN(c3ccccc3Cl)CC2)C1=O (stereo unspecified)	4	7	3	-7	·	·	·
COc1ccccc1N=c1scc(-c2ccc3c(c2)NC(=O)CO3)n1CC1CCCO1 (stereo unspecified)	6	7	14	14	-24	·	·
CCCN(C(=O)c1cc(S(=O)(=O)N(C)c2ccc(OCC)cc2)ccc1C)C1CCS(=O)(=O)C1 (stereo unspecified)	0	0	6	9	15	·	·
COc1ccccc1NS(=O)(=O)c1ccc2oc(=O)ccc2c1	30	-8	47*	43*	-43	21	44*
CCSc1nnc(NC(=O)CCc2ccc(OC)cc2)s1	4	5	-1	-1	0	·	·
Cn1c(N)c(C(=O)CSc2nn(-c3ccc(F)cc3)c(=S)s2)c(=O)n(C)c1=O	-15	-2	-16	2	-10	·	·
COc1ccc(S(=O)(=O)N2CCOc3ccccc32)cc1	2	8	13	3	4	·	·
CS(=O)(=O)c1ccc(Sc2nc3ccccc3s2)c([N+](=O)[O-])c1	26	2	42*	46*	1	38*	-7
Cn1c(=O)n(Cc2ccccc2)c(=O)c2c1nc1n2CCCN1CCc1ccccc1	42	1	47*	43*	52	41*	34*
CCOc1ccc(N2C(=O)CC(Sc3n[nH]c(-c4ccccc4)n3)C2=O)cc1 (stereo unspecified)	23	-2	57*	51*	31	53*	36*
Cn1c(=O)n(Cc2ccccc2)c(=O)c2c1nc1n2CCCN1Cc1ccccc1	21	-1	11	23	-45	·	·
Cc1cc(NCc2ccccc2)nc(-c2ccccc2O)n1	47	12	66*	64*	·	49*	46*
Cc1ccc(C)c(S(=O)(=O)/N=C2\C=C(NS(=O)(=O)c3ccccc3)C(=O)c3ccccc32)c1	45	40	22	28	-4	·	·
COc1cc(C(=O)/C=C/c2cccnc2)c([N+](=O)[O-])cc1OC	38	7	41*	42*	-13	39*	33*
CC(C)c1ccccc1NC(=S)NC(C)c1ccccc1 (stereo unspecified)	40	-4	42*	42*	9	23	17
COc1ccc(OC)c2sc(N3CCN(c4ccccc4)CC3)nc12	24	11	20	12	-82	·	·
COc1ccc(OC)c(NC(=O)C(C)OC(=O)c2cc3ccccc3[nH]2)c1 (stereo unspecified)	·	-1	·	·	-5	·	·
CCOCCCn1c(SCC(=O)Nc2ccc3[nH]c(=O)[nH]c3c2)nc2ccccc2c1=O	-22	10	-6	-13	10	·	·
